From PubChem BioAssay (EPA / NIEHS) come the findings set out here.

The structures appear in SMILES notation. More than one record can exist for a structure, and the calls need not agree. The source made the active and inactive calls. Rule for the calls: active = hit-call score of the fitted dose curve at least 0.9, where 1 is the maximum; inactive = score below 0.9.

Read-out in the assay: Matrix Metallopeptidase 3 (MMP3), MMP3 (gene 4314)
The assay can be described thus: BSK_BF4T_MMP3: BioMAP Diversity Plus: BF4T Assay for Matrix Metallopeptidase 3 (MMP3) Biomarker Activity (AID 2284271). The conditions noted are these: primary human bronchial epithelial cells with fibroblasts. In short, it runs like this: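 MMP-3 level read by ELISA after 24 h chemical exposure of bronchial epithelial cell/dermal fibroblast co-cultures, fitted upward relative to DMSO. Parallel cultures stained with 0.1% SRB after TCA fixation gauge overt cytotoxicity.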
For the compound `COC(F)(C(F)F)C(F)(F)F` (stereo unspecified), the result was inactive.
Still for that read-out and setting: the value for `OC(O)C(F)(F)C(F)(F)F` was “inactive”; that for `O=C(O)CCC(F)(F)C(F)(F)C(F)(F)C(F)(F)C(F)(F)C(F)(F)C(F)(F)F` was “inactive”.
The same measure, in the same setting: the value for `O=S(=O)(Cl)C(F)(F)C(F)(F)C(F)(F)C(F)(F)C(F)(F)C(F)(F)C(F)(F)C(F)(F)F` was “inactive”; that for `O=S(=O)(O)CCC(F)(F)C(F)(F)C(F)(F)C(F)(F)F` was “inactive”; that for `NC(=O)C(F)(F)C(F)(F)C(F)(F)C(F)F` was “inactive”.
The same measure, in the same setting: the value for `C=CC(=O)OCC(F)(F)C(F)(F)C(F)(F)COC(=O)C=C` was “inactive”; that for `O=C(Cl)C(F)(F)C(F)(F)C(F)(F)C(F)(F)C(F)(F)C(F)(F)C(F)(F)F` was “inactive”.
Regarding `NC(=O)C(F)(F)C(F)(F)C(F)(F)C(F)(F)C(F)(F)C(F)(F)C(F)(F)F`, the outcome was inactive.
As to `OCC(O)CC(F)(F)C(F)(F)C(F)(F)C(F)(F)F` (stereo unspecified), the result was inactive.
On to `FC(F)(F)C(F)(F)C(F)(F)C(F)(F)C(F)(F)C(F)(F)CC[Si](Cl)(Cl)Cl`, for which the AC50 is 0.211 µM (active) and the result was inactive.
`OCC(F)(F)C(F)(F)C(F)(F)C(F)(F)C(F)(F)C(F)(F)CO`: the outcome was inactive.
On to `OCC(O)CC(F)(F)C(F)(F)C(F)(F)C(F)(F)C(F)(F)C(F)(F)C(F)(F)C(F)(F)F` (stereo unspecified), for which the outcome was inactive.
Consider `NC(=O)C(F)(F)C(F)(F)C(F)(F)F`, for which the outcome was inactive.
In the case of `C=CC(=O)OCC(F)(F)C(F)(F)C(F)(F)C(F)(F)C(F)(F)C(F)(F)C(F)(F)C(F)F`, the outcome was inactive.
Turning to `O=C(F)C1(F)C(F)(F)C(F)(F)C(F)(F)C(F)(F)C1(F)F`, the result was inactive.
Take `O=S(=O)(OCC(F)(F)F)C(F)(F)C(F)(F)C(F)(F)C(F)(F)F`: the result was inactive.
The same measure, in the same setting: the value for `OCC(F)(F)C(F)(F)C(F)(F)CO` was “inactive”.
Consider `CNS(=O)(=O)C(F)(F)C(F)(F)C(F)(F)C(F)(F)C(F)(F)C(F)(F)C(F)(F)C(F)(F)F`, for which the AC50 was 13.3 µM (active) and the outcome was inactive.
In the case of `O=C(O)C(F)(F)C(F)(F)C(F)(F)OC(F)(C(F)(F)F)C(F)(F)F`, the AC50 was 39.5 µM (active) and the outcome was inactive.
Take `C[Si](Cl)(Cl)CCC(F)(F)C(F)(F)C(F)(F)C(F)(F)C(F)(F)C(F)(F)F`: the result was inactive.
As for `C=CC(=O)OCCC(F)(F)C(F)(F)C(F)(F)C(F)(F)F`, the result was inactive.
Regarding `NC(O)(C(F)(F)F)C(F)(F)F`, the outcome was inactive.
Still for that read-out and setting: the value for `FC(F)(F)C(F)(F)C(F)(F)C(F)(F)C(F)(F)C(F)(F)C(F)(F)CCI` was “inactive”; that for `O=S(=O)(O)CCC(F)(F)C(F)(F)C(F)(F)C(F)(F)C(F)(F)C(F)(F)C(F)(F)C(F)(F)F` was “inactive”; that for `O=C(O)C(F)(F)C(F)(F)C(F)(F)OC(F)(F)F` was “inactive”.
Same read-out and setting: the value for `FC(F)(F)C(F)(F)C(F)(F)CC1CO1` (stereo unspecified) was “inactive”.
The same measure, in the same setting: the value for `O=C(Cl)C(F)(F)C(F)(F)C(F)(F)C(F)(F)C(F)(F)C(F)(F)F` was “inactive”; that for `C=C(C)C(=O)OCC(F)(F)C(F)(F)C(F)(F)C(F)F` was “inactive”.
Consider `CN(C(=O)C(F)(F)C(F)(F)C(F)(F)F)[Si](C)(C)C`, for which the outcome was inactive.
As to `NCC(F)(F)C(F)(F)C(F)(F)C(F)(F)C(F)(F)C(F)(F)C(F)(F)C(F)(F)F`, the outcome was inactive.
`CO[Si](C)(CCC(F)(F)C(F)(F)C(F)(F)C(F)(F)C(F)(F)C(F)(F)F)OC`: the result was inactive.
Turning to `NC(=O)C(F)(F)C(F)(F)C(F)(F)C(F)(F)C(N)=O`, the outcome was inactive.

The term AC50 denotes the concentration giving half of the maximal activity seen.
